{
  "source": "PubChem BioAssay",
  "data": [
    {"target": "PEG-3 (UniProt Q6IN02)", "sequence (Q6IN02 whole entry, looked up)": "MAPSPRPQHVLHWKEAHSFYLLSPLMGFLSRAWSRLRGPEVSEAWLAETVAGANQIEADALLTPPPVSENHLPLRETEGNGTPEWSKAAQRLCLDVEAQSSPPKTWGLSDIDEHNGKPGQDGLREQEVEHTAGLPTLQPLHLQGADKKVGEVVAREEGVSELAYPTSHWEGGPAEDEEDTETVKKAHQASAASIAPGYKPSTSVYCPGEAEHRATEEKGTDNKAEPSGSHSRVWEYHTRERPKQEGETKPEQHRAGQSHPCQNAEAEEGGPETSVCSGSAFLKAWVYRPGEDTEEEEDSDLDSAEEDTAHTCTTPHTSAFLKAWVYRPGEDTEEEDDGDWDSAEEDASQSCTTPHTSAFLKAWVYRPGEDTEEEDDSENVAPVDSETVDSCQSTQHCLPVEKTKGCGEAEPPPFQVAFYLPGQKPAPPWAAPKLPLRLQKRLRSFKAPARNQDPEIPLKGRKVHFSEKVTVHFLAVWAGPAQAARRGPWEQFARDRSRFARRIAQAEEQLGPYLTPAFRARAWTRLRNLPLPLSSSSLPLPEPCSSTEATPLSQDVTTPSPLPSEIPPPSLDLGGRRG", "assay": "Peg3 promoter luciferase inhibitors, potency, dose response, cell-based, HeLa, CREF/GAPDH counter-screen panel (AID 624167)", "settings": "CREF/GAPDH counter-screens; HeLa PEG-Prom luciferase reporter, overnight, run 1, dose range 1, at 100 µM (top of the series) unless noted", "units": {"inhibition": "%"}, "values": [
      {"smiles": "CC(C)N1CCc2c(sc(NC(=O)c3cc4cc([N+](=O)[O-])ccc4s3)c2C(N)=O)C1", "inhibition": 98.8},
      {"smiles": "CCC1CCCCN1S(=O)(=O)c1ccc(C(=O)N(CCCN(C)C)c2nc3cc4c(cc3s2)OCO4)cc1", "note": "(centres undefined)", "inhibition": 101},
      {"smiles": "Cc1ccc(C(=O)N/C(=C\\c2ccc(-c3cccc([N+](=O)[O-])c3)o2)C(=O)NCCCN(C)C)cc1", "inhibition": 102},
      {"smiles": "COc1ccc(-c2ccc3[nH]c4c(c3c2)CCN2C[C@@H]([C@H](C)O)[C@@H](N(C)C(=O)Nc3cc(Cl)cc(Cl)c3)C[C@@H]42)cc1", "inhibition": 96.3},
      {"smiles": "Cc1ccc(-c2nnc(N3CCN(c4ccccn4)CC3)c3ccccc23)cc1", "inhibition": 98},
      {"smiles": "COc1ccc(Nc2oc(COc3ccccc3OC)nc2C#N)cc1", "inhibition": 69.9},
      {"smiles": "CSc1ccc(CN(C)C(=O)C(Cc2ccccc2)NC(=O)c2ccccc2)cc1", "note": "(centres undefined)", "inhibition": 101},
      {"smiles": "CC1CCCC(C)N1C(=C(Cl)Cl)C(=C1SCCS1)[N+](=O)[O-]", "note": "(centres undefined)", "inhibition": 50.8},
      {"smiles": "CC(C)CC(N)c1csc(Nc2ccc(C(=O)N(C)Cc3ccccc3)cn2)n1", "note": "(centres undefined)", "inhibition": 96.3},
      {"smiles": "Cc1ccc(-n2cc(CNCCCn3ccnc3C)c(-c3ccc(F)cc3)n2)cc1", "inhibition": 99.8},
      {"smiles": "COc1ccc(NC(=O)Nc2nc(C(N)C3CCCCC3)cs2)cc1", "note": "(centres undefined)", "inhibition": 101},
      {"smiles": "CN1CCN(CCNC(=O)c2ccc3nc(-c4ccc(F)cc4)c(-c4ccc(F)cc4)nc3c2)CC1", "inhibition": 99.2},
      {"smiles": "O=C1C(Cl)=C(Nc2ccc(O)cc2)C(=O)c2ccccc21", "inhibition": 102},
      {"smiles": "CN(C)CCNc1ccc2ncn3c4ccc(O)cc4c(=O)c1c23", "inhibition": 101},
      {"smiles": "CCOC(=O)c1c(NC(C)=O)sc2c(OCC(O)CNC(C)(C)C)c(Br)ccc12", "note": "(centres undefined)", "inhibition": 102},
      {"smiles": "CCc1cccc(CC)c1NC(=S)NCCc1c(C)[nH]c2ccc(C)cc12", "inhibition": 89.5},
      {"smiles": "Oc1ccc(C[C@H]2CNCCN2CCc2cc(C(F)(F)F)cc(C(F)(F)F)c2)cc1", "inhibition": 97.5},
      {"smiles": "CCOc1cc(/C=N/Nc2nc(-c3cccc(S(=O)(=O)N4CCCC4)c3)cs2)ccc1O", "inhibition": 77.8},
      {"smiles": "OC1(c2ccc(Cl)c(Cl)c2)C[n+]2ccccc2N1Cc1ccccc1", "note": "(centres undefined)", "inhibition": 95},
      {"smiles": "c1ccc(CCCNCCCn2cnc3c(OCc4ccccc4)ncnc32)cc1", "inhibition": 99.5},
      {"smiles": "CCCN(CC(=O)Nc1cc(Cl)cc(Cl)c1)CC(=O)Nc1ccc(F)c(F)c1F", "inhibition": 101},
      {"smiles": "COc1cccc2c1C(=N)c1c(O)c3c(c(O)c1C2=O)CC(O)(C(C)=O)CC3OC1CC(N)C(O)C(C)O1", "note": "(centres undefined)", "inhibition": 99.1},
      {"smiles": "CC(C)CC1C(=O)N(Cc2cn(CCC3OCCO3)nn2)CCS(=O)(=O)N1Cc1ccc(-c2ccc(F)cc2)cc1", "note": "(centres undefined)", "inhibition": 98.1},
      {"smiles": "Cc1nn(-c2ccccc2Cl)c(Cl)c1/C=N/Nc1nc2ccccc2s1", "inhibition": 57.6}
    ]},
    {"target": "PEG-3 (UniProt Q6IN02)", "assay": "Peg3 promoter luciferase inhibitors, potency, dose response, cell-based, HeLa, CREF/GAPDH counter-screen panel (AID 624167)", "settings": "CREF/GAPDH counter-screens; HeLa PEG-Prom luciferase reporter, overnight, run 2, dose range 1, at 100 µM (top of the series) unless noted", "units": {"inhibition": "%"}, "values": [
      {"smiles": "COc1ccc(CN(C)C(=O)c2cc(-c3ccccc3)nc3ccc(C)cc23)c(OC)c1OC", "inhibition": 96.5},
      {"smiles": "Oc1[nH]c2ccc(Br)cc2c1N=NC(=S)Nc1ccc(F)cc1", "inhibition": 100},
      {"smiles": "O=C1NC(Cc2ccc(O)cc2)c2nc3ccc(F)cc3c(=O)n2-c2cc3ccccc3cc21", "note": "(centres undefined)", "inhibition": 95.8},
      {"smiles": "Cc1ccc(S(=O)(=O)N2CCCCC2)cc1C(=O)N(C)CC(=O)Nc1ccc(Cl)c(C(F)(F)F)c1", "inhibition": 60.6},
      {"smiles": "COCC(C)n1c(C)cc(C(=O)COC(=O)c2cccn2C)c1C", "note": "(centres undefined)", "inhibition": 83.3},
      {"smiles": "COc1ccc(-c2cc(C(=O)N(C)Cc3ccccc3F)c3ccccc3n2)cc1OC", "inhibition": 94.9},
      {"smiles": "COc1ccc(-n2ncc3c(N(C)C4CCCCC4)ncnc32)cc1", "inhibition": 89.4},
      {"smiles": "O=C1CCC2S/C(=C/Nc3ccc(C(F)(F)F)cc3)C(=O)N12", "note": "(centres undefined)", "inhibition": 85.3},
      {"smiles": "NC(=O)c1nsc(C(=O)N(c2ccccc2F)C(C(=O)NCc2ccccc2)c2ccc(O)cc2)c1N", "note": "(centres undefined)", "inhibition": 99.3},
      {"smiles": "CCCOC(=O)c1cccc(Nc2nc(-c3cccnc3)nc3ccccc23)c1", "inhibition": 101},
      {"smiles": "Cc1cccc(/C=C2/Sc3ccc(C(=O)NCCN4CCCC4)cc3NC2=O)c1", "inhibition": 101},
      {"smiles": "COC(=O)C1=C(C(=O)OC)C(C(=O)OC)C(C(=O)OC)C(C(=O)OC)(C(=O)OC)C(C(=O)OC)=C1C(=O)OC", "note": "(centres undefined)", "inhibition": 101},
      {"smiles": "COc1ccccc1CNC(=O)c1c(N)n(CCCN2CCOCC2)c2nc3ccccc3nc12", "inhibition": 99},
      {"smiles": "COc1ccc(-c2cc(C(F)F)n3ncc(C(=O)n4ccnc4C)c3n2)cc1", "inhibition": 101},
      {"smiles": "CN(C)CCNc1ncnc2c1sc1nc(N3CCCC3)c3c(c12)CC(C)(C)OC3", "inhibition": 102},
      {"smiles": "N=c1c2c(-c3ccccc3)c(-c3ccccc3)n(Cc3ccccc3)c2ncn1CCO", "inhibition": 97.6},
      {"smiles": "CC(C)N1CCc2c(sc(NC(=O)c3cc4cc([N+](=O)[O-])ccc4s3)c2C(N)=O)C1", "inhibition": 101},
      {"smiles": "CCC1CCCCN1S(=O)(=O)c1ccc(C(=O)N(CCCN(C)C)c2nc3cc4c(cc3s2)OCO4)cc1", "note": "(centres undefined)", "inhibition": 96.1},
      {"smiles": "Cc1ccc(C(=O)N/C(=C\\c2ccc(-c3cccc([N+](=O)[O-])c3)o2)C(=O)NCCCN(C)C)cc1", "inhibition": 98.8},
      {"smiles": "COc1ccc(-c2ccc3[nH]c4c(c3c2)CCN2C[C@@H]([C@H](C)O)[C@@H](N(C)C(=O)Nc3cc(Cl)cc(Cl)c3)C[C@@H]42)cc1", "inhibition": 96.5},
      {"smiles": "Cc1ccc(-c2nnc(N3CCN(c4ccccn4)CC3)c3ccccc23)cc1", "inhibition": 101},
      {"smiles": "COc1ccc(Nc2oc(COc3ccccc3OC)nc2C#N)cc1", "inhibition": 88.5},
      {"smiles": "CSc1ccc(CN(C)C(=O)C(Cc2ccccc2)NC(=O)c2ccccc2)cc1", "note": "(centres undefined)", "inhibition": 96.7},
      {"smiles": "CC1CCCC(C)N1C(=C(Cl)Cl)C(=C1SCCS1)[N+](=O)[O-]", "note": "(centres undefined)", "inhibition": 68.9},
      {"smiles": "CC(C)CC(N)c1csc(Nc2ccc(C(=O)N(C)Cc3ccccc3)cn2)n1", "note": "(centres undefined)", "inhibition": 102},
      {"smiles": "Cc1ccc(-n2cc(CNCCCn3ccnc3C)c(-c3ccc(F)cc3)n2)cc1", "inhibition": 98.7},
      {"smiles": "COc1ccc(NC(=O)Nc2nc(C(N)C3CCCCC3)cs2)cc1", "note": "(centres undefined)", "inhibition": 99},
      {"smiles": "CN1CCN(CCNC(=O)c2ccc3nc(-c4ccc(F)cc4)c(-c4ccc(F)cc4)nc3c2)CC1", "inhibition": 98.2},
      {"smiles": "O=C1C(Cl)=C(Nc2ccc(O)cc2)C(=O)c2ccccc21", "inhibition": 101},
      {"smiles": "CN(C)CCNc1ccc2ncn3c4ccc(O)cc4c(=O)c1c23", "inhibition": 99.7},
      {"smiles": "CCOC(=O)c1c(NC(C)=O)sc2c(OCC(O)CNC(C)(C)C)c(Br)ccc12", "note": "(centres undefined)", "inhibition": 93.7},
      {"smiles": "CCc1cccc(CC)c1NC(=S)NCCc1c(C)[nH]c2ccc(C)cc12", "inhibition": 83.9},
      {"smiles": "Oc1ccc(C[C@H]2CNCCN2CCc2cc(C(F)(F)F)cc(C(F)(F)F)c2)cc1", "inhibition": 102},
      {"smiles": "CCOc1cc(/C=N/Nc2nc(-c3cccc(S(=O)(=O)N4CCCC4)c3)cs2)ccc1O", "inhibition": 95.5},
      {"smiles": "OC1(c2ccc(Cl)c(Cl)c2)C[n+]2ccccc2N1Cc1ccccc1", "note": "(centres undefined)", "inhibition": 101},
      {"smiles": "c1ccc(CCCNCCCn2cnc3c(OCc4ccccc4)ncnc32)cc1", "inhibition": 101},
      {"smiles": "CCCN(CC(=O)Nc1cc(Cl)cc(Cl)c1)CC(=O)Nc1ccc(F)c(F)c1F", "inhibition": 99},
      {"smiles": "COc1cccc2c1C(=N)c1c(O)c3c(c(O)c1C2=O)CC(O)(C(C)=O)CC3OC1CC(N)C(O)C(C)O1", "note": "(centres undefined)", "inhibition": 102},
      {"smiles": "CC(C)CC1C(=O)N(Cc2cn(CCC3OCCO3)nn2)CCS(=O)(=O)N1Cc1ccc(-c2ccc(F)cc2)cc1", "note": "(centres undefined)", "inhibition": 93.8},
      {"smiles": "Cc1nn(-c2ccccc2Cl)c(Cl)c1/C=N/Nc1nc2ccccc2s1", "inhibition": 47.3}
    ]}
  ]
}
